The values that follow come from PubChem BioAssay (Tox21).

Experiment [1] in a line: qHTS assay to test for compound auto fluorescence at 535 nm (green) in HEK293 cells (AID 720680). For orientation: qHTS replaces the single test concentration by a dilution series.
The nature of experiment [2]: qHTS assay to test for compound auto fluorescence at 535 nm (green) in HEK293 cell free culture (AID 720682). The essentials:
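DMEM + 10% FBS, cell-free; cpd or DMSO pinned in; Ex485/Em535 read; output as fluorescein-equivalent signal.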

Experiment [3] in a line: qHTS assay to test for compound auto fluorescence at 590 nm (red) in HEK293 cell free culture (AID 720683). Summed up:
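Red-channel autofluorescence of compounds in culture medium (DMEM, 10% FBS), no cells, measured at 540/590 nm. Rose Bengal sodium is the reference fluorophore for equivalence.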

Experiment [4] can be described thus: qHTS assay to test for compound auto fluorescence at 590 nm (red) in HepG2 cell free culture (AID 720684). The essentials: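 Plate contents were MEM with 10% FBS plus test compound or DMSO, no cells. Fluorescence was recorded with 540 nm excitation and 590 nm emission.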
Experiment [5] can be described thus: qHTS assay to test for compound auto fluorescence at 460 nm (blue) in HepG2 cell free culture (AID 720685). Summed up:
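Compound (23 nL) or DMSO pinned into cell-free MEM with 10% FBS; blue fluorescence read at 405/460 nm excitation/emission, expressed as auto-fluorescence equivalency to triamterene.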

The nature of experiment [6]: qHTS assay to test for compound auto fluorescence at 460 nm (blue) in HepG2 cells (AID 720687). The essentials: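 Blue-channel autofluorescence (Ex/Em 405/460 nm, triamterene-equivalent) was measured after 1 hr compound exposure at 37 C, 5% CO2. Cells were HepG2, plated overnight at 37 C in MEM plus 10% FBS.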
Experiment [7] has as its target Glucocorticoid receptor (Homo sapiens) (UniProt P04150). Nature of the experiment: qHTS assay to identify small molecule agonists of the glucocorticoid receptor (GR) signaling pathway (AID 720691; active = well fitted activation curve with a large enough effect in the signal ratio in the repeat runs, not every such curve was filed as active; the % refers to the signal ratio). Summed up:
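GR-bla HeLa cells (beta-lactamase reporter under glucocorticoid response element) were plated 4 h at 37 C/5% CO2, given compounds in DMSO, and incubated 18 h at 37 C. LiveBLAzer B/G FRET substrate was added for 2 h at room temperature, then fluorescence intensity read.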

For experiment [8] the target is unchanged. The experiment in a line: qHTS assay to identify small molecule antagonists of the glucocorticoid receptor (GR) signaling pathway (AID 720692; active = well fitted inhibition curve with a large enough effect in the signal ratio in the repeat runs, not every such curve was filed as active; the % refers to the signal ratio). The essentials:
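GR-bla HeLa cells (beta-lactamase reporter under glucocorticoid response element) were pre-plated 4 h at 37 C, treated with compounds plus 5 nM dexamethasone (final) for 18 h, then read by LiveBLAzer B/G FRET fluorescence after 2 h.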

Experiment [9] in a line: qHTS assay to identify small molecule antagonists of the glucocorticoid receptor (GR) signaling pathway - cell viability counter screen (AID 720693). Note: nearly all actives have a fitted effect of over 55% in size.
Experiment [10] can be described thus: qHTS assay for identifying genotoxic compounds that show differential cytotoxicity against isogenic chicken DT40 cell lines with known DNA damage response pathways - Rev3 mutant cell line (AID 743014). Note: nearly all actives have a fitted effect of over 55% in size. Note: potency is the fitted concentration of half-maximal effect.
Experiment [11] is described as follows: qHTS assay for identifying genotoxic compounds that show differential cytotoxicity against isogenic chicken DT40 cell lines with known DNA damage response pathways - Rad54/Ku70 mutant cell line (AID 743015). Note: nearly all actives have a fitted effect of over 60% in size. Note: potency is the fitted concentration of half-maximal effect.
Experiment [12] in a line: qHTS assay to identify small molecule antagonists of the androgen receptor (AR) signaling pathway using the MDA cell line - cell viability counter screen (AID 743041; note: nearly all actives have a fitted effect of over 45% in size; note: potency is the fitted concentration of half-maximal effect). Summed up:
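R1881-driven MDA-kb2 AR-luc cells, 3,000/well, were dosed with library compounds for 16 h; cell health came from CellTiter-Fluor fluorescence in the reporter wells.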

The nature of experiment [13]: qHTS assay to test for compound auto fluorescence at 535 nm (green) in HepG2 cell free culture (AID 720686).
Experiment [14] is described as follows: qHTS assay for identifying genotoxic compounds that show differential cytotoxicity against isogenic chicken DT40 cell lines with known DNA damage response pathways - wild type cell line (AID 743012). Note: nearly all actives have a fitted effect of over 60% in size. Note: potency is the fitted concentration of half-maximal effect. The essentials:
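Parental DNA repair-proficient DT40 cells, 300 per well, were pre-incubated ~0.5 h at 37 C/5% CO2, pin-dosed with compounds in DMSO, then incubated 40 h. Viability was read as CellTiter-Glo luminescence after 30 min at room temperature.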

Experiment [15] is described as follows: qHTS assay to identify small molecule antagonists of the androgen receptor (AR) signaling pathway - cell viability counter screen (AID 743033; note: nearly all actives have a fitted effect of over 45% in size).

Structures are written as SMILES. “And” between values parts separate entries of the source, which are not always exact repeats. Identical values can stand only once. Inconclusive results are not listed. The source holds several records for some structures; these can differ, active in one and inactive in another. The source made the active and inactive calls. Unless noted, calls come from the whole dose curve; as a rule, active = well fitted curve in the direction sought with a large enough effect in the repeat runs; inconclusive = weak or mixed curves; inactive = no such curve, though single readings can be large; an effect the other way counts as inactive or inconclusive.

Chain of Glucocorticoid receptor (Homo sapiens) (P04150 whole entry, looked up): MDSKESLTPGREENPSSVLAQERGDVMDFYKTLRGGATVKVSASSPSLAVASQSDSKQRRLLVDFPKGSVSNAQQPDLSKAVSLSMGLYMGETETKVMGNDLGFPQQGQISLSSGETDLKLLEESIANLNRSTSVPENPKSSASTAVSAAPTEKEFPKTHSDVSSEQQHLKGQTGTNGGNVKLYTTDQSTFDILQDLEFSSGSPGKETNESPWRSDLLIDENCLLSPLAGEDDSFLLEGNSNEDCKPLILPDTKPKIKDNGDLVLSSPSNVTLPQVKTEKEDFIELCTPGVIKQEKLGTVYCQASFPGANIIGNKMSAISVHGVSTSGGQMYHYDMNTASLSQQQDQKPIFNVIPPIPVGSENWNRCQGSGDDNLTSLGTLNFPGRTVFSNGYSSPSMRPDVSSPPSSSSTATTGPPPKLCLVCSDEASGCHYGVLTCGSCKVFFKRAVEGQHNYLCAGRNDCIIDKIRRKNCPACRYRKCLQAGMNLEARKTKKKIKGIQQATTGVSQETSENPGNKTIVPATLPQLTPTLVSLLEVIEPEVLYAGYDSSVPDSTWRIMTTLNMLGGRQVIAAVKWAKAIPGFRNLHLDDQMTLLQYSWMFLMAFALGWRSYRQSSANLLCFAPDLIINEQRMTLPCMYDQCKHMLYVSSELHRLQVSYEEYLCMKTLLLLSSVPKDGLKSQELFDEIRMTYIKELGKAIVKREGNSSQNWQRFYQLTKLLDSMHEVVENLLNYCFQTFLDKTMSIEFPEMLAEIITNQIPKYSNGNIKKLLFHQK

For `CS(=O)(=O)c1ccc(Cl)cc1`, the call in experiment [1], in experiment [2], in [3], in experiment [4] and in [7] was inactive. Besides, the Potency result in [5], in [6], in experiment [8], in experiment [9], in [10] and in experiment [11] was “inactive” in each case. Moreover, the Potency entry in experiment [12] is “inactive”.

Consider `CC(C)c1ccc(C(C)C)cc1`, for which the call in experiment [1], in experiment [2], in experiment [3], in experiment [4], in [13] and in experiment [7] was inactive. Moreover, the Potency result in experiment [5], in experiment [6], in experiment [8], in [9], in experiment [10] and in experiment [11] was “inactive” in each case. Moreover, the Potency result in [12] is “inactive”.

Turning to `Nc1cccc(N)n1`, the result in experiment [1], in [2], in experiment [3], in experiment [4], in [13] and in [7] was inactive. Moreover, the Potency result in experiment [5], in [9], in [14], in experiment [10], in [11] and in [15] was “inactive” each time.

Consider `O=Cc1ccc(CO)o1`, for which the molecule was called inactive in experiment [1], in [2], in experiment [3], in experiment [4], in [13] and in experiment [7]. The Potency result in experiment [5], in experiment [6], in experiment [8], in experiment [9], in experiment [14] and in experiment [10] was “inactive” each time. Besides, the Potency result in experiment [11], in experiment [15] and in experiment [12] was “inactive” throughout.

With `C1CCCNCC1`, the molecule was classed as inactive in [1], in experiment [2], in experiment [3], in experiment [4] and in experiment [7]. Besides, the Potency entry in [5], in experiment [6], in [8], in experiment [9], in [10] and in experiment [11] was “inactive” in each case. Also, the Potency entry in experiment [15] is “inactive”.

Take `CC[N+](CC)(CC(=O)Nc1c(C)cccc1C)Cc1ccccc1`: the result in [1], in [2], in [3] and in experiment [4] was inactive. Further, the Potency entry in [5], in [6], in experiment [9], in experiment [11], in [15] and in experiment [12] was “inactive” throughout. In addition, the Potency result in experiment [14] was “inactive and 43.3 µM (active)”; in experiment [10] it was “inactive and 30.6 µM (active)”.

On to `OCc1ccc(Cl)cc1Cl`, for which the molecule was classed as inactive in experiment [1], in experiment [2], in experiment [3], in [4] and in [13]. Also, the Potency result in experiment [5], in experiment [6], in experiment [9], in experiment [14], in [10] and in experiment [11] was “inactive” in each case. Also, the Potency entry in [15] and in [12] was “inactive” in each case.

For the molecule `c1cnc2c(c1)ccc1cccnc12`, the molecule was classed as inactive in experiment [1], in [2], in experiment [3], in experiment [4] and in [13]. The Potency result in experiment [5], in experiment [6] and in [9] was “inactive” throughout. Also, the Potency in experiment [14] was 3.09 µM (active) and 1.54 µM (active) and 3.86 µM (active); in experiment [10], 1.38 µM (active) and 1.22 µM (active) and 2.43 µM (active); in experiment [11], 1.38 µM (active) and 686 nM (active) and 1.54 µM (active); in [12], 49 µM (active) and 30.6 µM (active).

In the case of `O=c1c(O)c(-c2ccc(O)c(O)c2)oc2cc(O)cc(O)c12`, the result in experiment [1], in experiment [2], in experiment [3], in experiment [4] and in [13] was inactive. In addition, the Potency entry in experiment [5], in [6], in experiment [9] and in experiment [12] was “inactive” in each case. Also, the Potency in experiment [10] was 54.5 µM (active) and 27.5 µM (active) and 61.1 µM (active); in experiment [11], 30.7 µM (active) and 24.5 µM (active) and 61.1 µM (active).

On to `CCCCCNCCCCC`, for which the result in [1], in [2], in experiment [3], in [4] and in [13] was inactive. In addition, the Potency entry in [5], in experiment [6], in experiment [9], in experiment [14], in experiment [10] and in experiment [11] was “inactive” throughout. Further, the Potency entry in experiment [15] was “inactive”.

Consider `CCOC(=O)c1ccc(O)cc1`, for which the result in experiment [1], in [2], in [3], in experiment [4] and in experiment [7] was inactive. For the same molecule, the Potency entry in [5], in experiment [6], in [8], in experiment [9], in experiment [14] and in experiment [10] was “inactive” throughout. For the same molecule, the Potency entry in [11] and in experiment [12] was “inactive” each time.

Take `Cc1ccc(C)c(S(=O)(=O)O)c1`: the result in experiment [1], in experiment [2], in experiment [3], in experiment [4] and in experiment [13] was inactive. Also, the Potency result in experiment [5], in [6], in experiment [9], in experiment [14], in [10] and in experiment [11] was “inactive” each time. Moreover, in experiment [15], the Potency result is “inactive”.
